Inhibition data for 59 molecules are collected here from PubChem BioAssay AID1626 (SRMLSC, 2009).

Among all 220,000 compounds or so, about 2,000 (0.91%) were called active. Another 2% or so got no clear call; they are omitted. Not all results are given here. Measured potencies and affinities stand elsewhere. Values without a mark were called inactive. Cut-off read from the data, not from the text of the source: inconclusive = inhibition above about 80% without an active follow-up result; inactive = below that; test concentration not stated here.

The experiment can be described thus: M. tuberculosis H37Rv growth inhibitors, H37Rv strain (AID 1626).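 Note: bacteria incubated seven days before Alamar blue readout; 0% = bacteria only wells and 100% = bacteria with antibiotic wells.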 The following applies: stronger effect = higher value, concentration not given here.
For `CCC(=O)NC(=S)Nc1cccc(NC(=O)c2ccccc2Cl)c1`, the inhibition was 8.67%. For `N#C/C(=C\c1ccc(C(=O)O)cc1)S(=O)(=O)c1cc(Br)ccc1Br` the value was 17%; for `CCn1c(SCC(=O)O)nnc1-c1cccnc1`, -5.44%; for `CC1CN(c2ncnc3c2c(-c2ccccc2)cn3-c2ccc(F)cc2)CC(C)O1` (centres undefined), 8.16%.

Regarding `CCOC(=O)c1sc2nc(N3CCOCC3)c3c(c2c1N)CC(C)(C)N(C)C3`, the inhibition is -3.62%.

For `CN1Cc2c(N3CCOCC3)nc3sc(C(=O)c4ccccc4)c(N)c3c2CC1(C)C`, the inhibition is 8.23%. For `Cc1ccccc1OCCNc1cc(N2CCN(CCO)CC2)ccc1[N+](=O)[O-]` the value was 27.5%. The figure for `O=C(NCc1ccccc1)c1nc2c(nnn2Cc2cccc(Cl)c2)c(=O)[nH]1` is -4.36%; for `COC(=O)C1CCN(C(=O)c2sc3nc(-c4ccc(F)cc4)cn3c2C)CC1` it is 6.16%; for `CCC(=Nc1ccccc1OC)C1=C(O)CC(c2ccccc2)CC1=O` (centres undefined) it is 6.17%. The figure for `CCCC(=Nc1ccccc1OC)C1=C(O)CC(c2ccccc2)CC1=O` (centres undefined) is 2.17%; for `CN(CC(=O)Nc1ccc(S(=O)(=O)N2CCCC2)cc1)CC(=O)Nc1cccc(F)c1` it is 2.32%. Turning to `O=C1CC(c2cccs2)Cc2nc(NCC3CCCO3)ncc21` (centres undefined), the inhibition was -8.23%. The figure for `Cc1nc2ccccc2c(=O)n1NC(=O)/C=C/c1ccccc1Cl` is -8.45%; for `Cn1c(COc2ccccc2)nnc1SCC(=O)NNC(=O)C1CCCCC1` it is -10.3%; for `COc1cccc(OCc2nnc(SCC(=O)OC3CCCCC3)n2C)c1` it is 6.41%. For `CCn1c(COc2cccc3ccccc23)nnc1SCC(N)=O` the value was -13.4%; for `O=C(O)CSc1nnc(COc2cccc3ccccc23)n1Cc1ccccc1`, -1.72%.

On to `COc1cccc(C(c2nnnn2CS(=O)(=O)c2ccc(C)cc2)N2CCN(C)CC2)c1OC` (centres undefined), for which the inhibition is -6.9%. For `CN1CCN(CC#CC(C)(O)C2CC3C=CC2C3)CC1` (centres undefined) the value was 8.02%; for `CCN(c1ccccc1)S(=O)(=O)c1ccc(Cl)c(C(=O)OCC(=O)NC(=O)C(C)C)c1`, -9.03%. The figure for `CC(C)(C)c1ccc(OC(=O)c2ccc3nsnc3c2)cc1` is 29.5%; for `Cc1ccc(OC(=O)c2ccc3snnc3c2)cc1` it is 68.6%; for `COc1ccc2[nH]c(=O)c(CN(C(=O)c3cccnc3)c3ccccc3C)cc2c1` it is -2.62%. Regarding `O=C(Nc1ccc(NC(=O)c2ccccn2)cc1)C(=O)Nc1ccc2c(c1)OCCO2`, the inhibition is 1.18%. For `COc1ccc(-c2c(C#N)c(SCC(N)=O)nc3c2CCCC3)cc1` the value was 2.47%; for `COc1cccc(NC(=O)CSc2nc3c(c(-c4ccco4)c2C#N)CCCC3)c1`, -2.62%. For `Cc1ccccc1NC(=O)CSc1nc2c(c(-c3ccco3)c1C#N)CCCC2` the value was -3.31%; for `N#Cc1c(SCC(=O)O)nc(-c2ccccc2)c2c1CCCC2`, -9.5%; for `CCSc1nc2c(c(-c3ccc(C)o3)c1C#N)CCCC2`, 2.67%.

In the case of `COC(=O)CSc1nc2c(c(-c3ccc(O)cc3)c1C#N)CCCC2`, the inhibition was -6.65%. For `COC(=O)CSc1nc(-c2ccc(C)cc2)c2c(c1C#N)CCCC2` the value was 72.2%; for `Cc1ccc(-c2c(C#N)c(N)nc3c2CCCC3)o1`, -11.1%; for `O=C(O)c1ccc(-c2noc(-c3cccc(F)c3)n2)cc1`, -9.57%.

On to `COc1ccc2[nH]c(=O)c(CN(CCCN3CCOCC3)C(=O)NCc3ccccc3)cc2c1`, for which the inhibition was 6.13%. The figure for `COc1cc(NC(=O)CSc2nnc(Cn3nnc4ccccc43)n2C)cc(OC)c1` is 3.53%; for `CCCCN(C)CCC(=O)Nc1ccc(OC)cc1OC` it is -13.6%; for `Cc1ccccc1Nc1cc(C(=O)NCC2CCCO2)c2ccccc2n1` (centres undefined) it is 5.9%. The figure for `CCOC(=O)N1CCN(C(=S)Nc2cccc(C)c2)CC1` is -4.85%. For `COc1ccc(C(=O)Nc2ccc(NC(=O)c3cccs3)cc2)cc1Cl` the value was -14.7%; for `CC(=O)Nc1ccc(C(=O)N/N=C/c2ccc(F)cc2)cc1`, 7.2%; for `Cc1ccsc1C(C(=O)NC1CCCCC1)N(C(=O)c1csnn1)C1CC1` (centres undefined), -8.93%. With `COC(=O)CSc1nc(-c2ccccc2)nc2ccccc12`, the inhibition was 5.34%.

`COC(=O)CSc1cnc2ccccc2n1`: the inhibition is -1.39%.

`Cc1ccc(-n2c(C)nn(CCOc3ccccc3)c2=O)cc1`: the inhibition was 6.33%. For `CN(C)C(/C=C/Nc1cccc([N+](=O)[O-])c1)=C(C#N)C#N` the value was -7.29%; for `CCN(CC)c1nc(Oc2ccc(=O)[nH]n2)nc(N2CCOCC2)n1`, 0.81%.

Regarding `Cc1ccccc1NC(=O)NC(C)(C)CC(C)(C)C`, the inhibition is -4.38%.

For `COc1cccc(C(C(=O)NC(C)(C)C)N(CC(C)C)C(=O)CCC(=O)Nc2cc(C)on2)c1OC` (centres undefined), the inhibition was -4.52%. For `O=C(c1ccc(NC2=NC3CS(=O)(=O)CC3S2)cc1)N1CCN(C(=O)c2ccco2)CC1` (centres undefined) the value was -2.98%; for `Cc1ccc(-n2cc(CN3CCC(CO)(Cc4ccccc4)CC3)cn2)cc1`, 0.885%.

With `OCC1(Cc2cccc(C(F)(F)F)c2)CCN(Cc2cc(F)cc(F)c2)CC1`, the inhibition is 1.35%. The figure for `O=C(CCN1C(=O)c2ccccc2C1=O)C1=NN[C@@H]2C(=O)N(c3ccc4c(c3)OCO4)C(=O)[C@H]12` is -4.07%. For `COc1ccc(CN(CC2CCCO2)C(=O)c2cc3sccc3n2C)c(OC)c1` (centres undefined) the value was -12%; for `CC1(C)Cc2c(sc3c2c(=O)n(-c2cccc(Cl)c2)c(=O)n3CC(N)=O)CO1`, -12.2%; for `CCOC(=O)C1=CN(Cc2ccc(OC)cc2)C=C(C(=O)OCC)C1c1cccs1`, -0.52%. For `Cc1cc(Nc2ccc(C)c(Cl)c2)nc(N2CCOCC2)n1` the value was 12.8%; for `Cc1cc(C(=O)Nc2ccc3c(c2)OCCO3)c2ccccc2n1`, -3.31%. As for `O=C(Nc1ccc2c(c1)OCCO2)c1ccccc1F`, the inhibition is 6.75%.

Broadly, the inhibition is the drop in the measured response relative to a control, in per cent.
